Measured values as given in PubChem BioAssay (NCATS).
Values joined by “and” are separate entries in the source; they are usually repeats but may differ in a detail not shown here. Equal values may be shown once. Inconclusive results are not listed. Entries that show only a call come without a potency. Active and inactive are the calls of the source. Unless noted, calls follow the shape of the dose curve; as a rule, active = well fitted curve in the direction sought with a large enough effect; inconclusive = small, poorly fitted or top-dose-only effect, or another doubt; inactive = no such curve, though single readings can be large; an effect the other way counts as inactive or inconclusive.

How the values were obtained:
[1] = target: Calcium and integrin-binding protein 1 (Homo sapiens) (UniProt Q99828); experiment: Primary qHTS for Identification of Calcium Integrin Binding Protein 1 (CIB1) Competitor (AID 1508620);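 also: GST tagged CIB1 binding a fluorescein labelled alphaIIb integrin peptide tracer; top concentration of the series differs between compounds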
Chain of Calcium and integrin-binding protein 1 (Homo sapiens) (Q99828 whole entry, looked up): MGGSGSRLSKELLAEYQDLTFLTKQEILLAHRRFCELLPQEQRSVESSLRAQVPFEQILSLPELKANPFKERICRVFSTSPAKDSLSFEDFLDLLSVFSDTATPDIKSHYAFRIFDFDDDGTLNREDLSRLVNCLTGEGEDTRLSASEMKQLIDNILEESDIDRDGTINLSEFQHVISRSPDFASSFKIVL
How it was run: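 CIB1-GST (1 uM final) and compound incubated 15 min at room temperature before adding FITC-alphaIIb peptide tracer (100 nM final). Competition for binding read by fluorescence polarization (ex 480, em 540) after another 15 min at room temperature.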

[2] = Primary qHTS for small molecule stabilizers of the endoplasmic reticulum resident proteome: Secreted ER Calcium Modulated Protein (SERCaMP) assay (AID 1508630)
How it was run: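 GLuc-SERCaMP-expressing SH-SY5Y cells, pretreated 16 h with compound, are challenged with thapsigargin to empty ER calcium stores; after 4 h, coelenterazine is added directly to the medium and luminescence is imaged.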

[3] = target: Cytochrome P450 2D6 (Homo sapiens) (UniProt P10635); experiment: Cytochrome P450 family 2 subfamily D member 6 (CYP2D6) small molecule antagonists: luciferase biochemical (cell-free) qHTS assay (AID 1645840; active = well fitted curve in the direction sought with a large enough effect in the repeat runs; an effect the other way counts as inactive or inconclusive; also: nearly all actives have a fitted effect of over 55% in size; also: potency is read from the fitted curve at half-maximal effect)
Chain of Cytochrome P450 2D6 (Homo sapiens) (P10635 whole entry, looked up): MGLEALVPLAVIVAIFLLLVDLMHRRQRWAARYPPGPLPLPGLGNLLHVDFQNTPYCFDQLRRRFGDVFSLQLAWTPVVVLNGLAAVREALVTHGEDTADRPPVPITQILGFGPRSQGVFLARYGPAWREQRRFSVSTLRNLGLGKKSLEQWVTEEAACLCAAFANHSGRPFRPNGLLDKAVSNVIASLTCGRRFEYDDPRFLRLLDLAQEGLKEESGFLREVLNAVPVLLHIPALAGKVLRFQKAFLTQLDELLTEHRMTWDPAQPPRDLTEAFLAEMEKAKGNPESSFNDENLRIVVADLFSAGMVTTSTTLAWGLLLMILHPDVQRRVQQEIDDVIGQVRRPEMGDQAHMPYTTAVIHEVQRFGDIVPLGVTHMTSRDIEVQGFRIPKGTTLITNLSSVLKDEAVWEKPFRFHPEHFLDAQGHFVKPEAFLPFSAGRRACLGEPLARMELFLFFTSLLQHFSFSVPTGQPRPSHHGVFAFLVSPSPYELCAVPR
How it was run: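 P450-Glo luminescent screen: recombinant CYP2D6 enzyme–proluciferin substrate mix preincubated with compound 10 min at room temperature, then NADPH regeneration added for 1 h at room temperature. Detection reagent added for 20 min; luciferin light read as relative luminescence units.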

[4] = target: Cytochrome P450 2C9 (Homo sapiens) (UniProt P11712); experiment: Cytochrome P450 family 2 subfamily C member 9 (CYP2C9) small molecule antagonists: luciferase biochemical (cell-free) qHTS assay (AID 1645842; active = well fitted curve in the direction sought with a large enough effect in the repeat runs; an effect the other way counts as inactive or inconclusive; also: nearly all actives have a fitted effect of over 55% in size; also: potency is read from the fitted curve at half-maximal effect)
Chain of Cytochrome P450 2C9 (Homo sapiens) (P11712 whole entry, looked up): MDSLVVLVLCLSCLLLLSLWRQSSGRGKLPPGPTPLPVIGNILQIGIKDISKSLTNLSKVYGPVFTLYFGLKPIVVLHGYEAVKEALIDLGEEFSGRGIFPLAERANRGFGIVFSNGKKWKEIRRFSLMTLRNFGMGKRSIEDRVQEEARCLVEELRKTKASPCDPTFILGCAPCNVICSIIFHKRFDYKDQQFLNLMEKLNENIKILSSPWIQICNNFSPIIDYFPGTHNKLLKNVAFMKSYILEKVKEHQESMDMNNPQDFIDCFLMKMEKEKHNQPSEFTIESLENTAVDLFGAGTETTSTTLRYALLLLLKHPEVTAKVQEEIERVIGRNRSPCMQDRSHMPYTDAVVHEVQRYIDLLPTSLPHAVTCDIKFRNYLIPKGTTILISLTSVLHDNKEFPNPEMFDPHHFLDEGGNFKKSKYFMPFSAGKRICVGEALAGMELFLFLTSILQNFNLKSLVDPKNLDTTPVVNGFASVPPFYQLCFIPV
How it was run: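 Luminescence, after 20 min with luciferin detection reagent, reflected CYP2C9 turnover during a 1 h NADPH-driven reaction at 37C. Enzyme-substrate mix contained 0.4% bovine serum albumin and was preincubated with compound 10 min at room temperature.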

[5] = target: N-terminal Xaa-Pro-Lys N-methyltransferase 1 (Homo sapiens) (UniProt Q9BV86); experiment: Confirmatory qHTS for Inhibitors of N-terminal methyltransferase 1 (NTMT1): MTaseGlo Assay (AID 1645874); also: nearly all actives have a fitted effect of over 65% in size; also: potency is read from the fitted curve at half-maximal effect
Chain of N-terminal Xaa-Pro-Lys N-methyltransferase 1 (Homo sapiens) (Q9BV86 whole entry, looked up): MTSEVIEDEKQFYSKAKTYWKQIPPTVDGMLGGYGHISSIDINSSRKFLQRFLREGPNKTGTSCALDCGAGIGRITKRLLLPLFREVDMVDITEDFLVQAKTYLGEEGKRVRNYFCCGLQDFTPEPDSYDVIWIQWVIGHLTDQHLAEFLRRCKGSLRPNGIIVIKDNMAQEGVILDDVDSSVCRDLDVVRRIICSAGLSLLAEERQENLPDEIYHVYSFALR
How it was run: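 qHTS format: NTMT1 125 nM, SAM 100 uM, peptide SPKRIA 1 uM final; 15 min compound preincubation, 30 min reaction at room temperature. MTase-Glo luminescence.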

[6] = Primary qHTS for inhibitors of nuclear receptor binding SET domain protein 2 (NSD2) in an isogenic RCH-ACV NSD2 p.E1099K mutant (9B) (AID 1645876); also: nearly all actives have a fitted effect of over 70% in size; also: potency is read from the fitted curve at half-maximal effect
[7] = Primary qHTS for inhibitors of nuclear receptor binding SET domain protein 2 (NSD2) in an RCH-ACV wild type WT cells (2C) (AID 1645877); also: nearly all actives have a fitted effect of over 70% in size; also: potency is read from the fitted curve at half-maximal effect
[8] = target: Catechol O-methyltransferase (Homo sapiens) (UniProt P21964); experiment: Confirmatory Screen for Target Class Profiling of Small Molecule Inhibitors of Methyltransferases (AID 1745852); details: MTase-Glo luminescence, SAH detection, recombinant enzyme; measured here: COMT max response; stronger effect = lower value
Chain of Catechol O-methyltransferase (Homo sapiens) (P21964 whole entry, looked up): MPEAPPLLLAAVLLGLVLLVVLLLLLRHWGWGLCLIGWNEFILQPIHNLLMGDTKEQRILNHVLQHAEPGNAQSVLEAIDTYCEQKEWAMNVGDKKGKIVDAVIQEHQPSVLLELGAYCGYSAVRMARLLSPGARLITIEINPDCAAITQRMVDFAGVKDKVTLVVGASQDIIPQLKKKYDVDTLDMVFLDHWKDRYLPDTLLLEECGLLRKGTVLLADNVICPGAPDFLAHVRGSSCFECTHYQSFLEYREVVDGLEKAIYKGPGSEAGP

| Structure (SMILES) | outcome [1] | Potency [2] | Potency [3] | Potency [4] | Potency [5] | Potency [6] | Potency [7] | activity [8] [%] |
| --- | --- | --- | --- | --- | --- | --- | --- | --- |
| O=C(C=Cc1cccc(S(=O)(=O)Nc2ccccc2)c1)NO | inactive | inactive | – | – | – | – | – | – |
| Cc1[nH]c2ccccc2c1CCNCc1ccc(C=CC(=O)NO)cc1 | inactive | inactive | – | – | – | – | – | – |
| CC[C@H]1CN2CCc3cc(OC)c(OC)cc3[C@H]2C[C@@H]1C[C@@H]1NCCc2cc(OC)c(OC)cc21 | inactive | inactive | – | – | – | – | – | – |
| COc1ccc(-c2cc3c(C)nc(N)nc3n(C3CCC(OCCO)CC3)c2=O)cn1 (stereo not drawn) | inactive | inactive | inactive | 5.35 µM (active) and 4.25 µM (active) | inactive | 20.5 nM (active) and 41.7 nM (active) | 20.5 nM (active) and 41.7 nM (active) | – |
| CC(NCc1ccc2c(c1)nc(NC(=O)c1ccc(-c3cn[nH]c3)s1)n2CC(C)(C)O)C(C)(C)C (stereo not drawn) | inactive | inactive | – | – | – | – | – | – |
| CCC[C@H](NC(=O)C(C#N)=Cc1cccc(Br)n1)c1ccccc1 | inactive | inactive | – | – | – | – | – | – |
| CCOc1ccccc1OCCNC(C)Cc1ccc(OC)c(S(N)(=O)=O)c1 (stereo not drawn) | inactive | inactive | 10.7 µM (active) | inactive | – | inactive | inactive | – |
| CN1CCN(Cc2ccc(NC(=O)Nc3ccc(Oc4cc(NC(=O)C5CC5)ncn4)cc3)cc2C(F)(F)F)CC1 | inactive | inactive | 8.49 µM (active) | 10.7 µM (active) | – | 91.6 nM (active) and 166 nM (active) | 91.6 nM (active) and 186 nM (active) | – |
| O=C(O)c1ccc2c(c1)nc(Nc1cccc(Cl)c1)c1ccncc12 | inactive | inactive | inactive | 12 µM (active) | 28.2 µM (active) | 4.59 µM (active) and 2.95 µM (active) | 3.65 µM (active) | -68.6 |
| CC[C@@H]1C(=O)N(C)c2cnc(Nc3ccc(C(=O)NC4CCC(N5CCN(CC6CC6)CC5)CC4)cc3OC)nc2N1C(C)C (stereo partly drawn) | inactive | inactive | inactive | 7.56 µM (active) and 12 µM (active) | – | 36.5 nM (active) and 16.3 nM (active) and 41.7 nM (active) | 36.5 nM (active) and 41.1 nM (active) and 37.2 nM (active) | – |
| CCNC(=O)Nc1ccc2ncc(Nc3ccc(C)cc3)nc2n1 | inactive | inactive | inactive | inactive | – | inactive | inactive | – |
| COc1ccc2c(c1)CC[C@@H](CN(C)CC(=O)O)[C@H]2c1ccccc1 | inactive | inactive | inactive | inactive | – | inactive | inactive | – |
| COc1cc2c(Oc3ccc(-c4cnc(Nc5ccc(F)cc5)n(C)c4=O)cc3F)ccnc2cc1OCCCN1CCOCC1 | inactive | inactive | inactive | inactive | – | 4.09 µM (active) and 1.48 µM (active) | 4.59 µM (active) and 2.09 µM (active) | – |
| CNC(=O)c1c(F)cccc1Nc1nc(Nc2cc3c(cc2OC)CCN3C(=O)CN(C)C)nc2[nH]ccc12 | inactive | inactive | inactive | 0.425 µM (active) | – | 5.15 µM (active) and 7.42 µM (active) | 3.25 µM (active) and 5.9 µM (active) | – |
| NC(=O)c1c(OCc2c(F)cc(Br)cc2F)nsc1NC(=O)NCCCCN1CCCC1 | inactive | inactive | 10.7 µM (active) | 16.9 µM (active) | – | 10.5 µM (active) | 7.42 µM (active) | – |
| CC(C)c1nn(-c2c(Cl)cccc2Cl)c2nc(Cc3ccc(OCCO)cc3)[nH]c(=O)c12 | inactive | inactive | inactive | 5.35 µM (active) | – | 45.9 nM (active) and 46.8 nM (active) | 25.8 nM (active) and 41.7 nM (active) | – |
| CS(=O)(=O)c1ccc(-c2cnc(N)c(C(=O)Nc3ccccc3)n2)cc1 | inactive | inactive | inactive | 12 µM (active) | – | 2.63 µM (active) | 2.63 µM (active) | – |
| CC(C)(C)c1cnc(CSc2cnc(NC(=O)C3CCNCC3)s2)o1 | inactive | inactive | 25.1 µM (active) | 17.8 µM (active) | – | 0.209 µM (active) | 0.148 µM (active) | – |
| COc1c(N2C[C@@H]3CCCN[C@H]3C2)c(F)cc2c(=O)c(C(=O)O)cn(C3CC3)c12 | inactive | inactive | inactive | inactive | – | inactive | inactive | – |
| CNC(=O)c1ccc(N2C(=S)N(c3cnc(C#N)c(C(F)(F)F)c3)C(=O)C23CCC3)cc1F | inactive | inactive | inactive | 6.74 µM (active) | – | inactive | inactive | – |
